# Experimental data from PubChem BioAssay (NCI).
# Compounds without any hit were thinned out: in the full panel of roughly 83,000, 20% have a hit.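 Cell lines were cultured in 96-well plates, exposed to a single compound concentration, and assessed for percent growth 48 hours later.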 Unmarked numbers belong to inactive results. The source made the active and inactive calls. How the source made its calls: active means growth percent below 10; inactive means the rest.
# How the values were obtained:
# Assay in all cases: NCI-60 one-dose screen, 48 h (100 = growth as untreated, 0 = no growth, -100 = all killed)
# Conditions in all cases: 10 µM unless noted
# [1] = test system: SR leukemia
# [2] = test system: OVCAR-8 ovarian
# [3] = test system: OVCAR-4 ovarian
# [4] = test system: SK-OV-3 ovarian
# [5] = test system: IGROV1 ovarian
# [6] = test system: OVCAR-3 ovarian
# [7] = test system: HS 578T breast
# [8] = test system: NCI/ADR-RES ovarian
# [9] = test system: T-47D breast
# [10] = test system: BT-549 breast
# [11] = test system: MDA-MB-435 melanoma
# [12] = test system: SW-620 colon
# [13] = test system: HCT-116 colon
# [14] = test system: HCC-2998 colon
# [15] = test system: KM12 colon
# [16] = test system: RPMI-8226 leukemia
# [17] = test system: OVCAR-5 ovarian
# [18] = test system: MCF7 breast
Compound,growth [1],growth [2],growth [3],growth [4],growth [5],growth [6],growth [7],growth [8],growth [9],growth [10],growth [11],growth [12],growth [13],growth [14],growth [15],growth [16],growth [17],growth [18]
COc1ccc2c(c1)OC1=C(C(=O)OC1)C2c1cc(OC)c2c(c1)OCO2 (stereo unspecified),-7% (active),20.2%,39.8%,8.55% (active),21.1%,-51.3% (active),14.9%,13.6%,52.1%,26%,-22.5% (active),18.7%,10%,14.9%,1.61% (active),–,–,–
O=C1/C(=C/c2ccc(Cl)cc2)CN(Cc2cn(CCNc3ccnc4cc(Cl)ccc34)nn2)C/C1=C\c1ccc(Cl)cc1,–,-59.5% (active),-4.44% (active),-95.5% (active),-75.7% (active),-100% (active),-19.8% (active),-26.6% (active),-32.6% (active),-96.4% (active),-98.6% (active),-92.5% (active),-85.5% (active),-95.1% (active),-93.9% (active),-22% (active),-94.9% (active),-100% (active)
CN(C[C@H]1Cc2c(cccc2N2CCN(Cc3ccccn3)CC2)CN1)[C@H]1CCCc2cccnc21,–,42.7%,72.6%,51.2%,49.2%,64.9%,92.2%,28.1%,44.6%,81.9%,69.6%,51.3%,30.8%,94%,51.7%,64.5%,71%,44.1%
C=COC(=O)CCCCCCCCC,–,101%,109%,111%,97.1%,120%,102%,103%,110%,108%,106%,99.1%,109%,101%,106%,100%,111%,101%
C=C1CCC2C3(C)COC(C)(C)OC3CCC2(C)C1C/C=C1/C(=O)OCC1Oc1ccccc1OC (stereo unspecified),28.9%,81.1%,–,114%,–,31.3%,113%,85.6%,54.3%,–,68.6%,21.4%,73.3%,122%,97.9%,–,101%,30.2%
COc1ccc(C2C=C(c3ccc(Cl)cc3)N=C3SC=C(C)N32)c(Br)c1 (stereo unspecified),–,18.6%,48.1%,35.3%,46.1%,10.8%,56.3%,33.2%,39.3%,19.7%,9.2% (active),24.2%,16%,–,–,14.9%,67%,10.2%
CC(=O)Oc1cccc(S(=O)(=O)n2cc(C(=O)C(=O)Nc3ccncc3)c3ccccc32)c1,–,89.7%,78%,92.5%,84.7%,101%,98.5%,80.2%,73.6%,83.8%,38.5%,98%,76.6%,84.3%,83.6%,65.2%,90.8%,79.5%
NC(=O)CCCN1C/C(=C\c2ccccc2)C(=O)c2ccccc21,–,98.4%,98.9%,89.5%,102%,109%,99.6%,109%,83.2%,93.7%,101%,97.6%,101%,93.8%,101%,101%,101%,96.7%
CN(CCCCN(C[C@H]1Cc2ncccc2CN1)[C@H]1CCCc2cccnc21)C1CCC(F)(F)CC1,–,85.6%,108%,90.6%,111%,98.4%,105%,85.8%,99.2%,85.8%,108%,98.7%,71.1%,88.7%,88%,92.5%,79%,83.7%
